Screens as filed in PubChem BioAssay.
Compounds with a hit are over-represented: about 4.1% of the library has one in this group of screens.
DAX1 inh-1: DAX1 (NR0B1) inhibitors on StAR promoter, primary screen, cell-based, luminescence, SF-1 (NR5A1), full-length DAX-1; HEK293T StAR-luciferase reporter, SF-1/DAX-1 repression relief; inhibition, % at 6.8 µM; hit rate 1.1% among 370,000;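 active = inhibition above the mean over all tested compounds plus 3 SD, cut at about 3.6% in these data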;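 note: 0% = DAX-1 cells with DMSO and 100% = cells lacking DAX-1 with DMSO; higher inhibition means more luminescence from relief of DAX-1 repression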
hgDAF12 agonist: H. glycines DAF-12 receptor agonists, primary screen, cell-based, luminescence, HEK293, GAL4 fusion, UAS-luciferase. AID 687014, 2013. hit rate 1.8% among 370,000. activation, % at 6.8 µM. Nuclear hormone receptor DAF-12 (Heterodera glycines), GAL4 fusion. HEK293 GAL4-hgDAF12 UAS-luciferase reporter, agonist luminescence; normalized to butyrate control;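 active = activation above a cutoff set at the mean of all screened compounds plus 3 SD, cut at about 10% in these data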;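 note: 0% = DMSO wells and 100% = sodium butyrate wells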
ssDAF12 agonist: S. stercoralis DAF-12 nuclear receptor activators, primary screen, cell-based, luminescence, HEK293, GRIP1 co-expression, lit1-tk-luc. hit rate 1% among 370,000. activation, % at 6.8 µM. HEK293 ssDAF-12/GRIP1 lit1-tk-luc reporter; % of 3 µM dafachronic acid response. AID 652126, 2013. Nuclear hormone receptor DAF-12 (Strongyloides stercoralis);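 active = activation above the mean over all tested compounds plus 3 SD, cut at about 0.9% in these data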;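 note: 0% = DMSO-only wells and 100% = 3 µM delta7-dafachronic acid wells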
hcDAF-12 act: H. contortus DAF-12 nuclear receptor activators, primary screen, cell-based, luminescence, HEK293, lit1-tk-luc reporter | HEK293 hcDAF-12 lit1-tk-luc reporter; 0% DMSO, 100% Δ7-dafachronic acid | activation, % at 6.8 µM | hit rate 1.4% among 370,000 | AID 652067, 2013;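 active = activation above the mean of all tested compounds plus 3 SD, cut at about 5.5% in these data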;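 note: 100% = response to 3 µM Δ7-dafachronic acid high control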
DAX1 inh-2: DAX1 (NR0B1) inhibitors, primary screen, cell-based, HEK293, Gal4-DAX1, luciferase luminescence; inhibition, % at 6.75 µM; hit rate 0.99% among 340,000; Nuclear receptor subfamily 0 group B member 1 (Homo sapiens), P51843; HEK293 Gal4-DAX1 luciferase reporter;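 active = inhibition above the mean over all tested compounds plus 3 SD, cut at about 4.2% in these data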;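 note: 0% = DAX1-transfected cells with DMSO and 100% = empty-vector control cells with DMSO; inhibition shows as a rise in luminescence from relieved DAX1 repression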
LXR ag: LXR agonists, Gal4 luciferase reporter, confirmation, counter-screen for hcDAF-12 agonist project, cell-based, luminescence, HEK293, H. contortus campaign. shares compounds with hcDAF-12 act. activation, % at 6.8 µM. 3,400 tested, under 10 active. HEK293 Gal4-LXR tk-luc reporter, 24 h; normalized: DMSO 0%, positive control 100%;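 active = mean percent activation of the reporter above a cutoff set as the average over tested compounds plus their standard deviation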
Target sequence (P55055 whole entry, looked up, the tested form may be a part): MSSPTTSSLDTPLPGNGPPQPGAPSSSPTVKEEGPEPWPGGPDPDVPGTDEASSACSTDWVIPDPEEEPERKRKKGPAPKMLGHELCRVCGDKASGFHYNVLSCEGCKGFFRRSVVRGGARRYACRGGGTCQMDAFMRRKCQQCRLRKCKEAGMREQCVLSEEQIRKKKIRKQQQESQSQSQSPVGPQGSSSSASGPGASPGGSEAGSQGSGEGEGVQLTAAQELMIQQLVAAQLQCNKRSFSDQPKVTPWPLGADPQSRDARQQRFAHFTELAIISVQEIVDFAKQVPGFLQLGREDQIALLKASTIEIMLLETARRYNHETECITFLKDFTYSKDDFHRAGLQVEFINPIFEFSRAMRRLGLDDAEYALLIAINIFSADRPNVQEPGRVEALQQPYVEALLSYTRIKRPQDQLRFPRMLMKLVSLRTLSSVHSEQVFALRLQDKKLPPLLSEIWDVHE
hcDAF12 ag: H. contortus DAF-12 receptor agonists, confirmation, cell-based, luminescence, HEK293, lit1-tk-luc, triplicate; activation, % at 6.8 µM; HEK293 hcDAF-12 lit1-tk-luc reporter; % of Δ7-dafachronic acid response; shares compounds with hcDAF-12 act; AID 743032, 2013; hit rate 61% among 3,400;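 active = mean activation across triplicate tests above the threshold derived from the earlier primary screen, cut at about 5.5% in these data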;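 note: 0% = DMSO only wells and 100% = 3 µM Δ7-dafachronic acid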
Starred values were filed as active, the others as inactive; · = not tested or not shown.

SMILES	DAX1 inh-1	hgDAF12 agonist	ssDAF12 agonist	hcDAF-12 act	DAX1 inh-2	LXR ag	hcDAF12 ag
O=C(Nc1nc(-c2cccc(Br)c2)cs1)Oc1ccccc1	0	4	-1	4	1	·	·
Nc1cc(N)nc(SCC(=O)c2ccccc2)n1	0	1	0	-1	0	·	·
Cc1ccc(CSc2nnc(-c3ccncc3)n2C)cc1	0	-1	-1	-2	-2	·	·
Cc1cccc(C(=O)NCC(=O)N2CCC2)c1	2	0	-1	-1	1	·	·
CC(C)(C)OC(=O)NCc1ccccc1/C=C/S(=O)(=O)NCc1ccccc1	-1	0	-2	-1	·	·	·
NC(=O)c1ccc(CSc2nc3ccccc3s2)cc1	1	8	1	8.1*	0	0	4
Cc1cc(C)c2oc(-c3ccc(Cl)c(NC(=O)c4ccc(C#N)cc4F)c3)nc2c1	0	1	0	6.6*	1	0	5.7*
Clc1ccc(Nc2nc(-c3cccnc3)cs2)cc1	2	12*	1.9*	9.3*	1	1	11*
Cc1cc(C)n(-c2ncnc3sc4c(c23)CCCC4)n1	1	0	0	7.4*	1	0	2
Cc1nn(-c2nc3ccccc3s2)c(N)c1Sc1ccc(F)cc1	2	7	1	6.6*	3	1	14*
O=C(/C=C/Nc1ccc(F)cc1)c1cccs1	4.5*	12*	1.7*	11*	0	2	18*
O=C(NNc1nc2ccccc2o1)c1ccccc1	2	11*	0	8.2*	·	1	4
c1ccc(-c2nc3c4ccccc4ccn3c2CN2CCOCC2)cc1	1	10	1	8.3*	4	0	6.7*
O=C(CSc1ccc2ccccc2n1)c1ccccc1	1	10	1.4*	9.3*	1	0	8.2*
O=C1c2ccccc2C(c2nnnn2-c2ccc3c(c2)OCCO3)N1Cc1ccc2c(c1)OCO2 (configuration not stated)	-2	-3	-2	0	·	·	·
Cc1ccc2oc(=O)c3cc(C(=O)NCCN4CCc5ccccc5C4)sc3c2c1	1	3	-1	2	3	·	·
CC(=O)n1nc(-c2ccccc2)cc1-c1ccccc1	1	12*	1.6*	14*	4.6*	1	16*
O=C(NC(=S)Nc1cccnc1Cl)c1ccc(Cl)cc1	3	15*	1.1*	10*	1	1	15*
Cc1cc2c(=O)n(C)c(SCC(=O)Nc3ccc(F)cc3)nc2s1	-1	0	0	1	0	·	·
Oc1ccc(-c2[nH]ncc2-c2ccc(Cl)cc2)c(O)c1	0	-2	-2	0	1	·	·
Nc1cccn2c(-c3ccc(Cl)c(Cl)c3)cnc12	4.0*	10	1.1*	9.5*	3	1	13*
COc1ccccc1Cc1c(-c2ccc(F)cc2)nc2cc(C)c(Br)c(C)n12	1	8	1.1*	8.6*	·	0	6.7*
FC(F)C(F)(F)Oc1cccc(Nc2nccn3c(-c4cccc5cccnc45)cnc23)c1	-1	-3	-1	-3	·	·	·
CNC(=O)COC(=O)/C=C/c1c(C)nn(-c2ccccc2)c1C	0	1	0	8.4*	1	0	1
O=c1[nH]c2ccccc2c2nc3ccccn3c12	1	12*	1.7*	8.1*	2	0	9.5*
SMILES	DAX1 inh-1	hgDAF12 agonist	ssDAF12 agonist	hcDAF-12 act	DAX1 inh-2	LXR ag	hcDAF12 ag
COC(=O)CC1(C(=O)OC)Nc2cc(Cl)c(Cl)cc2S(=O)(=O)N1O (configuration not stated)	0	2	-1	-3	0	·	·
Cc1cc(NS(=O)(=O)c2ccc(NC(=O)/C=C/c3ccccc3)cc2)nc(C)n1	1	-2	-1	0	1	·	·
CCOC(=O)C1=NN(c2ccccc2)C2=NC(C)=C(C(=O)OC)C(c3ccc(C)cc3)N12 (configuration not stated)	0	0	-1	8.3*	2	0	-2
CCCCCC[C@@H](CCCc1ccccc1OC)CN(CCCC)S(C)(=O)=O	0	2	-2	-1	·	·	·
Cc1cc(/C(N)=N/OC(=O)c2cccc(Cl)c2)no1	1	6	1.5*	7.1*	·	0	2
N#C/C(=C\c1ccccc1OCC(=O)O)c1nc2ccccc2[nH]1	1	5	0	7.8*	2	0	4
Cc1ccn2cc(-c3cccc(NC(=O)C(C)C)c3)nc2c1	1	7	-1	3	0	·	·
O=C(O)[C@@H]1Cc2c([nH]c3ccccc23)C2CCC(=O)N21 (some centres not stated)	0	0	1.6*	7.6*	-1	0	0
c1csc(-c2ccc(N3CCOCC3)nn2)c1	3	13*	0	6.6*	0	1	5.8*
CCOC(=O)N1CCN(C(=O)C[C@@H]2C(=O)N(Cc3ccc(OC)cc3)C3=CCN(C(=O)OC(C)(C)C)C[C@]32C(=O)OCC)CC1	1	-3	-2	-1	·	·	·
Cc1cccc(C)c1NC(=O)C(c1ccccc1)N(C)CCc1ccccc1 (configuration not stated)	-1	0	-1	-1	·	·	·
CC(=O)N[C@@H](Cc1ccc(O)cc1)CN1C(N)=NC[C@@H]1CC(C)C	1	1	0	6.8*	0	0	0
COc1ccc(OCc2nc(N)nc(Nc3ccccc3)n2)cc1	0	2	0	-2	0	·	·
CCc1nc(N[C@@H](Cc2c[nH]c3ccccc23)C(=O)O)c2oc3ccccc3c2n1	0	3	0	3	0	·	·
CC(C)C[C@H]1CNC(=S)N1CC1CCN(CCCCc2ccccc2)CC1	-1	-1	-1	0	1	·	·
